These results are taken from PubChem BioAssay (Tox21).

SMILES strings stand for the structures. Values joined by “and” are separate entries in the source; they are usually repeats but may differ in a detail not shown here. Equal entries are not always repeated. Results filed as inconclusive are left out. Some structures have more than one record in an assay (separate samples or runs), and their calls can disagree. Active and inactive are the calls of the source. Unless noted, calls come from the whole dose curve; as a rule, active = well fitted curve in the direction sought with a large enough effect in the repeat runs; inconclusive = weak or mixed curves; inactive = no such curve, though single readings can be large; an effect the other way counts as inactive or inconclusive.

Assay [1] concerns the target Acetylcholinesterase (Homo sapiens) (UniProt P22303). The assay can be described thus: Acetylcholinesterase (AChE) small molecule antagonists: colormetric cell-based qHTS assay (AID 1347395; calls by dose curve; note: nearly all actives have a fitted effect of over 30% in size; note: potency is the fitted concentration of half-maximal effect). An outline of the steps: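 Quantitative HTS in attached SH-SY5Y cells: 30 min compound exposure, then 90 min with acetylthiocholine and DTNB at 37 C; colour from thiocholine reports AChE activity.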

For assay [2] the target is unchanged. Put plainly: Acetylcholinesterase (AChE) small molecule antagonists: enzyme-based qHTS assay (AID 1347397; calls by dose curve; note: nearly all actives have a fitted effect of over 55% in size; note: potency is the fitted concentration of half-maximal effect). As to conditions: Potency: AChE enzyme activity inhibition. The procedure, abridged: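 In this quantitative HTS, compounds from the Tox21 10K collection were preincubated 30 min at ambient temperature with recombinant human AChE dispensed at 50 mU/mL. Hydrolysis of acetylthiocholine was then followed for 10 min by DTNB colour development.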
For orientation: In qHTS, concentration-response curves come from the screen itself.

For assay [3] the target is unchanged. Put plainly: Acetylcholinesterase (AChE) small molecule antagonists: fluorescence cell-based qHTS assay (AID 1347398; calls by dose curve; note: nearly all actives have a fitted effect of over 50% in size; note: potency is the fitted concentration of half-maximal effect). As to conditions: Potency: AChE activity. The procedure, abridged:
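Cells (SH-SY5Y) attached overnight, were dosed with compound or DMSO vehicle for 30 min at 37 C, and then incubated 40 min at room temperature with acetylthiocholine and Thiolite Green; green fluorescence indexed AChE activity.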

Assay [4] shares this target. Put plainly: Acetylcholinesterase (AChE) small molecule antagonists: enzyme-based qHTS assay with human liver microsomes (AID 1347399; calls by dose curve; note: nearly all actives have a fitted effect of over 60% in size; note: potency is the fitted concentration of half-maximal effect). As to conditions: Potency: qHTS inhibition. An outline of the steps: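 Recombinant human AChE (50 mU/mL in the enzyme mix) and human liver microsomes (0.25 mg/mL final) were preincubated with compound and NADPH (0.25 mg/mL final) for 30 min at 37 C. Acetylthiocholine/DTNB was then added; thiocholine was read colorimetrically after 10 min at room temperature.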

For assay [5], the target named is Cytochrome P450 2D6 (Homo sapiens) (UniProt P10635). Put plainly: Cytochrome P450 Family 2 Subfamily D Member 6 (CYP2D6) small molecule antagonists: luciferase reporter qHTS assay (AID 1671196). Note: nearly all actives have a fitted effect of over 50% in size. Note: potency is the fitted concentration of half-maximal effect. The procedure, abridged:
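Quantitative HTS of Tox21 chemicals against CYP2D6 using a luminescent proluciferin substrate. After NADPH addition, 1 h room-temperature reaction; luminescence recorded 20 min post detection reagent.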
On the technique in general: Reporter assays use an easily measured gene product as a stand-in for the process of interest.

In assay [6] the target is Cytochrome P450 2C19 (Homo sapiens) (UniProt P33261). The assay can be described thus: Cytochrome P450 Family 2 Subfamily C Member 19 (CYP2C19) small molecule antagonists: luciferase reporter qHTS assay (AID 1671197). Note: nearly all actives have a fitted effect of over 65% in size. Note: potency is the fitted concentration of half-maximal effect. An outline of the steps: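 Enzyme-substrate mix with proluciferin substrate (P450-Glo CYP2C19 system) preincubated with compounds 10 min at room temperature; NADPH regeneration solution added, 37C for 1 h; detection reagent stops reaction, luminescence read after 20 min. Ketoconazole positive control.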
Sequence of Cytochrome P450 2C19 (Homo sapiens) (P33261 whole entry, looked up): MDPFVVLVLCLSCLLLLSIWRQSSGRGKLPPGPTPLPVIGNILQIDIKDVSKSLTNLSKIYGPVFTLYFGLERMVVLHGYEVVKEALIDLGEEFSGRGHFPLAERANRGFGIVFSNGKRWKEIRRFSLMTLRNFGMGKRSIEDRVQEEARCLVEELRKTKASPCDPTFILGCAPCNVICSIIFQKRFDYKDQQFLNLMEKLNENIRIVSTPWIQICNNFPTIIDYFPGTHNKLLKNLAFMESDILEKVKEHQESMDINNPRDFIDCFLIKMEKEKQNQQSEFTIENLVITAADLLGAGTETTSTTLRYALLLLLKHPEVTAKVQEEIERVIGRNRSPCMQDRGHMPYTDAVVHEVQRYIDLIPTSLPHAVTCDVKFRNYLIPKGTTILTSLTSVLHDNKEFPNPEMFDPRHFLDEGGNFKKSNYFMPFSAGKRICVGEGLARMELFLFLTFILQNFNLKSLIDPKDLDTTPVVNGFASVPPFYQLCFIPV

Assay [7] addresses Cytochrome P450 2C9 (Homo sapiens) (UniProt P11712). The assay can be described thus: Cytochrome P450 Family 2 Subfamily C Member 9 (CYP2C9) small molecule antagonists: luciferase reporter qHTS assay (AID 1671198). Note: nearly all actives have a fitted effect of over 50% in size. Note: potency is the fitted concentration of half-maximal effect. An outline of the steps:
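P450-Glo proluciferin substrate with CYP2C9 enzyme; 10 min RT preincubation, then NADPH regeneration 1 h at 37C; luciferin detection reagent 20 min RT, luminescence in relative luminescence units.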

Assay [8] deals with Cytochrome P450 1A2 (Homo sapiens) (UniProt P05177). The assay can be described thus: Cytochrome P450 Family 1 Subfamily A Member 2 (CYP1A2) small molecule antagonists: luciferase reporter qHTS assay (AID 1671199). Note: nearly all actives have a fitted effect of over 50% in size. Note: potency is the fitted concentration of half-maximal effect. The procedure, abridged: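 Quantitative high-throughput format using the P450-Glo CYP1A2 system. Reaction initiated by NADPH regeneration solution, 1 h at room temperature, then stopped with detection reagent; luminescence measured 20 min later.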
Sequence of Cytochrome P450 1A2 (Homo sapiens) (P05177 whole entry, looked up): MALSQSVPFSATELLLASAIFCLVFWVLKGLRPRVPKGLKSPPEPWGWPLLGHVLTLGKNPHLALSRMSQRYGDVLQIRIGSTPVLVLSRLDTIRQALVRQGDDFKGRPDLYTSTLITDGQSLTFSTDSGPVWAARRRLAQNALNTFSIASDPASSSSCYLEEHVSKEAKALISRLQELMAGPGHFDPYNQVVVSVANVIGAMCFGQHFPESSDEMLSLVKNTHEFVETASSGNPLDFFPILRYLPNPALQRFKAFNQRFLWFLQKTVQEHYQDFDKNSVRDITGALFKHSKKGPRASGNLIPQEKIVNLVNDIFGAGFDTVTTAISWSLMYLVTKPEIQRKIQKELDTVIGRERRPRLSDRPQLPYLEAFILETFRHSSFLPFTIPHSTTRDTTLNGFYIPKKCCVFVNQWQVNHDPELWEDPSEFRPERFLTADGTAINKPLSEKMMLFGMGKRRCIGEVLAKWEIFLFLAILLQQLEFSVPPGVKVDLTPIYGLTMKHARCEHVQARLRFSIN

For assay [9], the target named is Voltage-gated inwardly rectifying potassium channel KCNH2 (Homo sapiens) (UniProt Q12809). Put plainly: Human Ether-a-go-go-Related Gene (hERG) channel small molecule antagonists: fluorescence cell-based qHTS assay (AID 1671200). The procedure, abridged: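 First, 1000 cells per well are seeded and cultured overnight at 37 C. Next, FluxOR II dye is loaded for 1 h at room temperature, protected from light. After 10 more minutes, stimulus is added and fluorescence is read.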
Sequence of Voltage-gated inwardly rectifying potassium channel KCNH2 (Homo sapiens) (Q12809 whole entry, looked up): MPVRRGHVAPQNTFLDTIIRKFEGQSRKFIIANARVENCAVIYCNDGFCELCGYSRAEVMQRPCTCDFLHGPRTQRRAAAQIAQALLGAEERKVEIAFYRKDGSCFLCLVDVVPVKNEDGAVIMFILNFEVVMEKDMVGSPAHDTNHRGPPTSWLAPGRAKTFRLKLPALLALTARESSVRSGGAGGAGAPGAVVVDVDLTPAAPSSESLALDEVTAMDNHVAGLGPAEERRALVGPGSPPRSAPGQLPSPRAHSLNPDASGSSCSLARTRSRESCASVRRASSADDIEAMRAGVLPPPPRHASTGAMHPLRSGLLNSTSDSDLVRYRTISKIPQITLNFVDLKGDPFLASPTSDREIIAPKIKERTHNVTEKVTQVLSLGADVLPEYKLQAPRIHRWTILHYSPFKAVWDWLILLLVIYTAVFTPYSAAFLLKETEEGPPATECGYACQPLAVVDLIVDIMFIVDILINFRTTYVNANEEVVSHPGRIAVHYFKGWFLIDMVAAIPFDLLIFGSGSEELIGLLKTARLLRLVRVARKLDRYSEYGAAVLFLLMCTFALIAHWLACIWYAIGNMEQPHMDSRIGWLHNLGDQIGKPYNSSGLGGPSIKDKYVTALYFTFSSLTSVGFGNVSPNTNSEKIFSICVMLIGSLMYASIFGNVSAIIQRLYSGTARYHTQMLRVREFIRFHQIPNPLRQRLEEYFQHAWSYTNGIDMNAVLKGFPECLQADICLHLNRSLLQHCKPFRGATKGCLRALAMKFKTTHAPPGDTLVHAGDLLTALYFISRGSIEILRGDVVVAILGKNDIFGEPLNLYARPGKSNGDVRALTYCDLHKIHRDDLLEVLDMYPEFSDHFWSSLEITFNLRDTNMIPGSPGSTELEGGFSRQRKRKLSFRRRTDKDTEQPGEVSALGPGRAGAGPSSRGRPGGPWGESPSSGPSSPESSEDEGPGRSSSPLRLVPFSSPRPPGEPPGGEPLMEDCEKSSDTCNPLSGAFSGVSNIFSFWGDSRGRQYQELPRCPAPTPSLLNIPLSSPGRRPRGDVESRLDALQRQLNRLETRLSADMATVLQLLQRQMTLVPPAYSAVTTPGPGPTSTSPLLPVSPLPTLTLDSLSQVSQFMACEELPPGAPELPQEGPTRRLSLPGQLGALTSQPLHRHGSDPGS

In assay [10] the target is Cytochrome P450 3A4 (Homo sapiens) (UniProt P08684). The assay can be described thus: Cytochrome P450 Family 3 Subfamily A Member 4 (CYP3A4) small molecule antagonists: luciferase reporter qHTS assay (AID 1671201). Note: nearly all actives have a fitted effect of over 50% in size. Note: potency is the fitted concentration of half-maximal effect. The procedure, abridged: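 Enzyme and proluciferin substrate are mixed with test chemicals for 10 min, then NADPH regeneration system drives turnover for 1 h at room temperature. A detection reagent halts the reaction; luminescence after 20 min gives relative activity.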
Sequence of Cytochrome P450 3A4 (Homo sapiens) (P08684 whole entry, looked up): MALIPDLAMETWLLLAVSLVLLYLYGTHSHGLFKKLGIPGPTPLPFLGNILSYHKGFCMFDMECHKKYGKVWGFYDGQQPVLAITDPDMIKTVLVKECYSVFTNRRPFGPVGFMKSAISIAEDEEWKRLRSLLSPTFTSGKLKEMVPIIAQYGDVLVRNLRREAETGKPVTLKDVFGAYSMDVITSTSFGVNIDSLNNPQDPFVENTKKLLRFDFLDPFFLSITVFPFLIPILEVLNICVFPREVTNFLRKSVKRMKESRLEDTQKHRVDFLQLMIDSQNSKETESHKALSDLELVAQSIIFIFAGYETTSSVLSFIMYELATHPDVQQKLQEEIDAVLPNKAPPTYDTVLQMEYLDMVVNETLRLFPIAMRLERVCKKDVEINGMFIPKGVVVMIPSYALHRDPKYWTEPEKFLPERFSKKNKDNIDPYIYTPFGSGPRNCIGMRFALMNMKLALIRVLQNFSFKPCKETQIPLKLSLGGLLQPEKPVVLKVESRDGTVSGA

Sequence of Cytochrome P450 2C9 (Homo sapiens) (P11712 whole entry, looked up): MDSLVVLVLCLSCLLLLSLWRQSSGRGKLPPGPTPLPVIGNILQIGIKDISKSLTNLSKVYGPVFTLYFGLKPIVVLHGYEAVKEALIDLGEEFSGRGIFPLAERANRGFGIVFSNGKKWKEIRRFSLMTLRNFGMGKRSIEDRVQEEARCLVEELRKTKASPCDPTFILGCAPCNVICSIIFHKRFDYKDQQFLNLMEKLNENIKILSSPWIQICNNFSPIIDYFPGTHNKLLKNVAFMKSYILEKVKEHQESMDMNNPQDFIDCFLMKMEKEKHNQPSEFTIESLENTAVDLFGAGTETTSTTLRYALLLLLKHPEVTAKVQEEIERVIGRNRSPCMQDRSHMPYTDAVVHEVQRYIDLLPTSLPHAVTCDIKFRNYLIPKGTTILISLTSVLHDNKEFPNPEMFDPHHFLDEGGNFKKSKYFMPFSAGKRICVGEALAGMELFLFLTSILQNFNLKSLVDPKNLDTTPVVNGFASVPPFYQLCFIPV
Sequence of Acetylcholinesterase (Homo sapiens) (P22303 whole entry, looked up): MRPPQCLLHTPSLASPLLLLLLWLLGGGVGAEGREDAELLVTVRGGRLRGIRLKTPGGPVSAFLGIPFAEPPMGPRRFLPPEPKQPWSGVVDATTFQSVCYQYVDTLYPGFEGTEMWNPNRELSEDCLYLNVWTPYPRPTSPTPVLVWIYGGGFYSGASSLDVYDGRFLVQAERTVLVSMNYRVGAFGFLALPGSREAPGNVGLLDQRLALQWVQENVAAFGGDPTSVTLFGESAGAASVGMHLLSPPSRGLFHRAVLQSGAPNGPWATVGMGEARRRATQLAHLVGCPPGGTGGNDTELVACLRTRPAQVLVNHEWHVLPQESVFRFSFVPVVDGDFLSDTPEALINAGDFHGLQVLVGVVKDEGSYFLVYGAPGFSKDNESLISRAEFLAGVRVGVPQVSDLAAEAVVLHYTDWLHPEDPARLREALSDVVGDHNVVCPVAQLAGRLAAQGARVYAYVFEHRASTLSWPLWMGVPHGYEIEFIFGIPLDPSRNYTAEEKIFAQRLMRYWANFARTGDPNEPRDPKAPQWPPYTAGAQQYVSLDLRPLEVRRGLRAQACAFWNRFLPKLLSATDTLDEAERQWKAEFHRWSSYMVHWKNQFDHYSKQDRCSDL
Sequence of Cytochrome P450 2D6 (Homo sapiens) (P10635 whole entry, looked up): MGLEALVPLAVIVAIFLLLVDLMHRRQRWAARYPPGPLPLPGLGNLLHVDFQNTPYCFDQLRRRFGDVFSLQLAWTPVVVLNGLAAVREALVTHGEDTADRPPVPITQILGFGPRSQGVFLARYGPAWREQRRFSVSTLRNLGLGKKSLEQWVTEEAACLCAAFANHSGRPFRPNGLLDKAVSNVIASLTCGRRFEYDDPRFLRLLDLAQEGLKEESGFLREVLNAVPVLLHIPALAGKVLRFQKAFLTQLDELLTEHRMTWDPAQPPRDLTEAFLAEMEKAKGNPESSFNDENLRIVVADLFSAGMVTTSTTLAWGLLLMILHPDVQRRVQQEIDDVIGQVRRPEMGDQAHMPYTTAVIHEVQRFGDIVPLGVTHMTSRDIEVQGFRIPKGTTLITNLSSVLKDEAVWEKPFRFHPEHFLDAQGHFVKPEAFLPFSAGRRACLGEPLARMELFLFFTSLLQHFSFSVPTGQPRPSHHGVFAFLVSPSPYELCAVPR

With `Cc1cc(O)ccc1Cl`, the Potency entry in assay [1], in assay [2], in assay [3], in [4], in assay [5] and in assay [7] was “inactive” each time. In addition, the Potency result in [9] and in [10] was “inactive” throughout. Also, the Potency is 25.6 µM (active) and inactive in assay [6]; 36.2 µM (active) and 44.8 µM (active) and 17.4 µM (active) in assay [8].

Regarding `Cl/C=C/Cl`, the Potency result in assay [1], in assay [2], in assay [3], in assay [4], in assay [5] and in assay [6] was “inactive” throughout. The Potency entry in assay [7], in assay [8], in assay [9] and in [10] was “inactive” each time.

As for `Nc1ccc([As](=O)(O)O)cc1`, the Potency result in assay [1], in [2], in assay [3], in assay [4], in assay [5] and in [6] was “inactive” each time. Also, the Potency result in [7], in assay [8] and in assay [9] was “inactive” in each case. Also, in assay [10], the Potency is 34.6 µM (active) and inactive.

On to `O=C(O)CCCc1ccc(N(CCCl)CCCl)cc1`, for which the Potency result in assay [1], in assay [2], in assay [3], in [4], in assay [5] and in [6] was “inactive” throughout. Further, the Potency result in assay [7], in [8], in [9] and in [10] was “inactive” in each case.

`C/C=C/c1ccc2c(c1)OCO2`: the Potency entry in assay [1], in [2], in assay [3], in [4], in [5] and in assay [7] was “inactive” each time. Further, the Potency entry in assay [9] and in assay [10] was “inactive” in each case. In addition, the Potency result in assay [6] was “inactive and 79.6 µM (active)”; in assay [8] it was 39.9 µM (active).

In the case of `COP(=S)(OC)SCN1C(=O)c2ccccc2C1=O`, the Potency in [1] was 71.5 µM (active) and 39.9 µM (active); in assay [5], 35.8 µM (active) and 35.6 µM (active) and 15.5 µM (active); in assay [6] it was 715 nM (active) and 710 nM (active) and 436 nM (active); in assay [7] it was 4.02 µM (active) and 2.52 µM (active) and 1.74 µM (active); in assay [8], 10.1 µM (active) and 10 µM (active) and 6.92 µM (active). Moreover, the Potency result in [2], in [3], in assay [4] and in assay [9] was “inactive” each time.

As for `O=C(O)Cc1ccccc1`, the Potency result in assay [1], in [2], in [3], in [4], in [6] and in assay [7] was “inactive” each time. In addition, the Potency result in assay [9] and in [10] was “inactive” in each case. The Potency in [5] is 40 µM (active) and 12.3 µM (active); in [8], 63.4 µM (active) and inactive.

In the case of `CN(C)C(=O)Cl`, the Potency entry in [1], in [2], in [3], in assay [4], in assay [5] and in assay [6] was “inactive” in each case. Also, the Potency result in [7], in assay [8], in assay [9] and in assay [10] was “inactive” in each case.

For `C=CC(=O)OCCCCCC(C)C`, the Potency entry in assay [1], in assay [2], in [3], in assay [4], in assay [5] and in assay [6] was “inactive” each time. Also, the Potency entry in [7], in assay [8], in assay [9] and in assay [10] was “inactive” each time.

Take `O=C(O)COc1ccccc1`: the Potency result in assay [1], in assay [2], in assay [3], in [4], in [5] and in [6] was “inactive” throughout. Moreover, the Potency result in assay [7], in [8], in assay [9] and in [10] was “inactive” each time.

As for `CNC(=O)O/N=C(\SC)C(=O)N(C)C`, the Potency in assay [1] was 1.55 µM (active) and 1.42 µM (active); in assay [2], 2.45 µM (active) and 2.82 µM (active); in assay [3] it was 489 nM (active) and 632 nM (active); in assay [4] it was 12.3 µM (active) and 20 µM (active); in [5], 30.9 µM (active) and 28.2 µM (active); in assay [6] it was 34.6 µM (active) and 28.2 µM (active). The Potency result in assay [7], in assay [8], in [9] and in [10] was “inactive” throughout.

For the compound `O=C(O)c1cc(Oc2ccc(C(F)(F)F)cc2Cl)ccc1[N+](=O)[O-]`, the Potency result in assay [1], in [2], in assay [3], in assay [4], in assay [5] and in [8] was “inactive” throughout. In addition, the Potency entry in assay [9] and in assay [10] was “inactive” each time. Also, the Potency result in assay [6] was “inactive and 71 µM (active)”; in [7], 21.9 µM (active) and 35.6 µM (active) and 31.9 µM (active).

On to `c1ccc2c(c1)CCCC2`, for which the Potency entry in assay [1], in assay [2], in assay [3], in [4], in [6] and in assay [7] was “inactive” each time. Moreover, the Potency result in assay [8], in assay [9] and in assay [10] was “inactive” each time. Also, the Potency in assay [5] was 7.25 µM (active) and inactive.

For `COC(C)(C)CCCC(C)C/C=C/C(C)=C/C(=O)OC(C)C` (centres undefined), the Potency entry in assay [1], in assay [2], in assay [3], in assay [4], in assay [5] and in [8] was “inactive” each time. The Potency result in assay [9] and in assay [10] was “inactive” in each case. Besides, the Potency in assay [6] was 24.5 µM (active); in assay [7], 62.2 µM (active) and 17.4 µM (active).

Turning to `Nc1cccc(Cl)c1`, the Potency result in assay [1], in assay [2], in assay [3], in assay [4], in assay [5] and in [9] was “inactive” throughout. In addition, in [10], the Potency entry is “inactive”. In addition, the Potency in [6] is 40.4 µM (active) and inactive; in assay [7] it was 71.8 µM (active) and inactive; in [8], 40.4 µM (active) and inactive.

Take `Cc1ccc(N=C=O)cc1N=C=O`: the Potency result in [1], in assay [2], in [3], in assay [4] and in assay [9] was “inactive” throughout. In addition, the Potency is 40.9 µM (active) and 11.2 µM (active) and inactive in assay [5]; 36.5 µM (active) and 10 µM (active) and inactive in assay [6]; 36.5 µM (active) and 25.1 µM (active) and 79.6 µM (active) in assay [7]; 36.5 µM (active) and 35.5 µM (active) in [8]; 5.78 µM (active) and 2.82 µM (active) and inactive in assay [10].

As for `CC(=O)C1CCOC1=O` (centres undefined), the Potency result in assay [1], in [2], in assay [3], in [4], in assay [5] and in [6] was “inactive” in each case. The Potency entry in assay [7], in assay [8], in assay [9] and in [10] was “inactive” in each case.
